Test results published in article PMC4336329 (PLoS ONE, 2015).
Out of some 310,000 compounds screened, about 14,000 (4.5%) showed an effect of 50% or more. Effects have a minus sign here. The sample as a whole holds a higher share of strong results than the screen did.

target: human ether-à-go-go-related gene (hERG) potassium channel (human, UniProt Q12809); assay: primary screen, population patch clamp on CHO cells stably expressing hERG; higher = less effect of the substance
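Note: peak tail current of the secondary pulse compared with the same well before compound.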

Chain of human ether-à-go-go-related gene (hERG) potassium channel (Q12809 whole entry, looked up): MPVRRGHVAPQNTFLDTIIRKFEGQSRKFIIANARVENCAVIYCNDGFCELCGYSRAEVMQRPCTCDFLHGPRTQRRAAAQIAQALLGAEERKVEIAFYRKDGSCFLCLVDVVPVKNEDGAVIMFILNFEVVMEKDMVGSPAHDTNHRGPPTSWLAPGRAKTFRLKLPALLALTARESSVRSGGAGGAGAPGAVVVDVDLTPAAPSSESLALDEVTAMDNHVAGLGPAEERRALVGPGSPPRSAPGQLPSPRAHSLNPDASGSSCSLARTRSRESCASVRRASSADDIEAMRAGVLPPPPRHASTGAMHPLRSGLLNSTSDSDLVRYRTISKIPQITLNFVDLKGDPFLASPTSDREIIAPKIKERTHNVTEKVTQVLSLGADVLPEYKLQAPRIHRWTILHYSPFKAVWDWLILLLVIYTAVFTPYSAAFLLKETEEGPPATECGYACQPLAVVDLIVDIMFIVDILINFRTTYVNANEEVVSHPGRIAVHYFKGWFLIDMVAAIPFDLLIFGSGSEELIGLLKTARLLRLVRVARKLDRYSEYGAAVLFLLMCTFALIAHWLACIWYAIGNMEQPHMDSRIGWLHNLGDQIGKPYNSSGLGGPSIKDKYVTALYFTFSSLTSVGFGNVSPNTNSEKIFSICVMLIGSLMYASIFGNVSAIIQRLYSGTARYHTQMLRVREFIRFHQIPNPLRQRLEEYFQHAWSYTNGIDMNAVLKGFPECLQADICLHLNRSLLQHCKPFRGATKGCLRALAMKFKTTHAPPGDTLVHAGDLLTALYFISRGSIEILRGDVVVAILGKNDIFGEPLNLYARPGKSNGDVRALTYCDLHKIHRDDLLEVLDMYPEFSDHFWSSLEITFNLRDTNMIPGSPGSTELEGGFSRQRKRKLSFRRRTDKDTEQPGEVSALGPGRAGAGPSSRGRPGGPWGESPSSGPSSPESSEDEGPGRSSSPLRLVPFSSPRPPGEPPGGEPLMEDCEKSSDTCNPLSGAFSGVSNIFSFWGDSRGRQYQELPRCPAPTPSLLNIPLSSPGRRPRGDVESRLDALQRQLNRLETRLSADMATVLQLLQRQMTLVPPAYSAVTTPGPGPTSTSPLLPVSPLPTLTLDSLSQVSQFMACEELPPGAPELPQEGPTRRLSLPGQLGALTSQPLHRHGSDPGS

Row | SMILES | hERG current change (%, negative = inhibition) at 10uM [%]
1 | CCCN1CCN(C(=O)C2CCCN(c3ncnc4c3nc3n4CCCCC3)C2)CC1 (centres unmarked) | -1.04
2 | Cc1ccc(OCCn2c(=O)n(C)c3ccccc32)cc1 | -1.88
3 | O=c1c2cn[nH]c2[nH]c(=S)n1-c1ccccc1F | 24.8
4 | Cc1ccccc1CNC(=O)CCC(=O)N1CCOc2ccccc21 | 7.41
5 | Br.COc1ccc(N=C/C=C2/C=C(c3ccccc3)OC(C)(C)O2)cc1 | -49.1
6 | COc1cc(-c2nc(C(=O)NC3CCN(Cc4ccccc4)CC3)cc3c2[nH]c2ccccc23)cc(OC)c1OC | -59.6
7 | COCCNC(=S)N/N=C(\C)c1cccc([N+](=O)[O-])c1 | -70.4
8 | COc1ccc(N2CCN(CC(O)COC(C)(C)C)CC2)cc1.O=C(O)C(=O)O (centres unmarked) | 10.2
9 | COc1ccc(CC(=O)Nc2ccc(-c3nnc(-c4ccc(C)cc4)o3)cc2)cc1 | 19.1
10 | Clc1ccc(C2CC(c3ccccc3)Nc3ncnn32)cc1 (centres unmarked) | -64.4
11 | COc1ccc(/C=C(/NC(=O)c2ccc(Br)cc2)C(=O)N2CCOCC2)cc1 | 5.5
12 | CCC(NC(=O)C1CCCO1)c1ccccc1 (centres unmarked) | 22.8
13 | CCOC(=O)C1(CCCc2ccccc2)CCN(C(=O)c2cnc(C)cn2)CC1 | -39.8
14 | Cc1ccn2c(CNCC3OCCc4ccccc43)c(C(=O)N3CCCCCC3)nc2c1 (centres unmarked) | -62.9
15 | CCN(CC)c1ccc(NC(=O)CSc2nnc3nc(C)cc(C)n23)cc1 | -0.579
16 | CCOc1ccc2nc(N(CCCN(C)C)C(=O)c3ccc(S(=O)(=O)N4CCCC4)cc3)sc2c1.Cl | -70.4

Row | SMILES | hERG current change (%, negative = inhibition) at 10uM [%]
17 | COc1ccc(/C=N/NC(=O)c2nn(C)cc2Br)cc1CSCc1ccco1 | -50.6
18 | CCCSC1=C(C#N)C(c2ccc(O)c(OC)c2)CC(=O)N1 (centres unmarked) | -45.1
19 | Cc1ccc(NC(=O)CN(C)C(=O)C(C)OC(=O)CNC(=O)c2ccc(Cl)c([N+](=O)[O-])c2)cc1 (centres unmarked) | -43
20 | COC(=O)c1ccccc1NC(=S)N1CCN(C2CCCCC2)CC1 | -22.4
21 | O=C(NCCc1ccccc1)/C(=C\c1ccc([N+](=O)[O-])cc1)NC(=O)c1ccco1 | -80.7
22 | CCCc1nc2ccccc2c(C(=O)O)c1CC | 1.82
23 | Cc1ccc(Nc2nc(-c3ccc(O)cc3O)cs2)nc1 | 11.1
24 | Cc1ccc(NC(=O)C[n+]2cc(-c3ccccc3)n3c2CCC3)c(C)c1.[Cl-] | -9.62
25 | O=C(/C=C/c1cccc([N+](=O)[O-])c1)NCc1ccco1 | -33
26 | O=[N+]([O-])c1ccc(Sc2ccccc2)nc1 | 8.82
27 | COc1cccc(NC(=O)Cc2cccs2)c1 | 14.4
28 | O=C(Cn1c(=O)[nH]c2ccccc2c1=O)N1CCN(c2cccc(Cl)c2)CC1 | 15.7
29 | COc1cccc(NC(=S)NCCc2ccccn2)c1 | 7.98
30 | Cc1cccc(NC(=O)CCN2C(=O)C3C4C=CC(C4)C3C2=O)n1 (centres unmarked) | 5.71
31 | Cc1ccc(NC(=O)C2CCN(S(=O)(=O)c3ccc4c(c3)CCCC(=O)N4)CC2)c(Br)c1 | -5.9
32 | Cc1ccc(C)c(OCCC(=O)OCC(=O)N2CCN(S(=O)(=O)c3ccc(Cl)cc3)CC2)c1 | -29.8
